In the library only some 2.4% were active in any assay of this set; here they are far more common.
POLH inh – DNA polymerase eta (human) inhibition. Q9Y253. recombinant Pol eta, fluorescent DNA replication assay. Potency, µM (highest dose often 114 µM), for inactives: at the highest dose activity change, negative = inhibition, actives largely listed as inhibitors. hit rate 1.2% among 390,000. AID 588591; note: % is set by controls: 0 for no effect and ±100 for the full control effect
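Fluorescent replication assay: 50 nM final substrate added after a 15 min room-temperature compound preincubation with 10 nM enzyme. Signal taken at 0 min and again at 10 min.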
Pol beta inh – blocks human DNA polymerase beta activity; AID 485314; Pol beta primer extension/strand displacement, fluorescence kinetic; Potency, µM (top dose mostly 114 µM), for the others: at the top dose activity change, negative = inhibition, actives largely listed as inhibitors; hit rate 1.3% among 340,000; P06746; note: % is set by controls: 0 for no effect and ±100 for the full control effect
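Homogeneous kinetic assay of primer extension and strand displacement by 10 nM Pol beta, preincubated 15 min at room temperature with compound before 50 nM substrate (final) was added. Read at 0 and 10 min; four-parameter Hill fit.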
Pol iota inh – inhibitors of human DNA polymerase iota | Potency, µM (titrated, usually from 115 µM), inactives show top-dose activity, negative = inhibition, actives largely listed as inhibitors | Q9UNA4 | hit rate 1% among 390,000 | AID 588590 | Pol iota fluorescent replication assay, 10 min
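Fluorescent replication assay read twice, at 0 min and 10 min after adding 50 nM (final) substrate. Enzyme (10 nM) and compounds were first incubated 15 min at room temperature; enzyme-free buffer wells were negative controls.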
WRN inhibitor – blocks human WRN helicase; WRN helicase unwinding, fluorescent forked duplex, kinetic; AID 651768; Potency, µM (highest dose often 114 µM), for the others: top-dose activity change, negative = inhibition, usual class: inhibitors; hit rate 0.46% among 360,000; note: % is set by controls: 0 for no effect and ±100 for the full control effect; nearly all actives have a fitted effect of over 55% in size
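WRN at 20 nM final preincubated with compound 15 min at room temperature; reaction started with 100 nM fluorophore/quencher forked duplex oligonucleotide and 2 mM ATP final. Unwinding followed kinetically by red fluorescence (ex 525, em 598 nm).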
Pol kappa inh – blocks human DNA polymerase kappa activity | Q9UBT6 | purified Pol kappa, fluorescent DNA synthesis assay, 10 min | Potency, µM (series often up to 107 µM), for the others: top-dose activity, negative = inhibition, actives largely listed as inhibitors | hit rate 0.53% among 400,000; note: % is set by controls: 0 for no effect and ±100 for the full control effect
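Here, compound and 10 nM enzyme are combined for 15 min at room temperature; adding 50 nM substrate (final) starts DNA synthesis, tracked by fluorescence at 0 and 10 min against buffer-only wells.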
FEN1 inhibitor – human FEN1 inhibition; hit rate 0.35% among 390,000; P39748; Potency, µM (titrated, usually from 114 µM), for the others: at the highest dose activity change, negative = inhibition, hits mostly inhibitors; Recombinant FEN1 flap cleavage, fluorescence, 15 min; AID 588795; note: % is set by controls: 0 for no effect and ±100 for the full control effect; nearly all actives have a fitted effect of over 65% in size
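Quantitative HTS format: each compound was titrated, incubated with 10 nM nuclease for 15 min at room temperature, then challenged with flap substrate at 50 nM final. Signal change over 15 min gave concentration–effect curves.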
Active calls of the source: *; ? = inconclusive; / = no result shown; [ ] = another dose, or the depositor's remark. Calls come from the whole dose curve; as a rule, active = well fitted curve in the direction sought with a large enough effect; inconclusive = small, poorly fitted or top-dose-only effect, or another doubt; inactive = no such curve, though single readings can be large; an effect the other way counts as inactive or inconclusive. Potency is the fitted concentration of half-maximal effect.

SMILES | POLH inh | Pol beta inh | Pol iota inh | WRN inhibitor | Pol kappa inh | FEN1 inhibitor
CCCCCCC(=O)N(O)C1CC(=O)N(c2ccc(F)cc2)C1=O (configuration not stated) | -3% | 6% | 79% | 28µM* | -2% | -5%
O=C(NC(=S)Nc1ccccc1Cl)c1ccco1 | 3% | -3% | 20% | -8% | -24% | -4%
CSc1ccc(CCNC(=O)CCc2c(C)nc3c(-c4ccccc4)c(C)nn3c2C)cc1 | -21% | 4% | 34% | / | -10% | 10%
NCCCCCCNc1nc2c(N)ncnc2n1[C@@H]1O[C@@H]2COP(=O)(O)O[C@H]2[C@H]1O | / | / | / | / | 13%[60.1 µM] | /
CCCCn1c(C)cc2c(c1=O)C1O[C@](c3ccsc3)(Cc3ccccc31)O2 | / | 2.2µM* | / | / | / | /
O=C(C[n+]1cccc(Cl)c1)c1ccc(O)c(O)c1 | / | / | ? | / | 2.2µM* | -15%
O=C(N/N=C/c1ccc2ccccc2c1)c1ccc(COc2ccc3c(c2)CCC3)o1 | 10µM* | 35µM* | 2% | ? | -3% | ?
O=C(O)c1ccc2[nH]c3c(c2c1)CSCC3 | 8.9µM* | ? | -18% | -25% | ? | 7%
Cc1nc2ccc(S(=O)(=O)NC(CC(C)C)C(=O)NCc3ccc(Cl)cc3)cc2s1 (configuration not stated) | -12% | -4% | 2% | / | -14% | -16%
Cc1cc(C)cc(NC(=O)CCN2C(=O)c3ccccc3Sc3ncccc32)c1 | -14% | 0% | 9% | / | -21% | 9%
C#Cc1cccc(Nc2ncnc3cc(OC)c(OC)cc23)c1 | / | / | / | / | 6%[19.4 µM] | /
Cc1ccccc1NC(=O)c1nc(SCc2ccccc2F)ncc1Cl | / | / | 9% | / | -5% | -6%
NC(=O)c1c(NC(=O)COC(=O)c2ccc(O)c(Cl)c2)sc2c1CCCC2 | 50µM* | / | ? | -33% | -25% | ?
O=c1ccc2cc3c([nH]c4ccc(Br)cc43)oc-2c1O | / | 10µM* | / | / | / | /
CCOc1ccc(Cn2c(CNS(=O)(=O)c3cccs3)nc3cccnc32)cc1 | -20% | 0% | 1% | / | -3%[60.1 µM] | 4%
COc1ccc(C)cc1NC(=O)Nc1nnc(N2CCCCC2)s1 | -15% | ? | 76% | / | -8% | 12%
COc1cc(C2CC(=O)Nc3c2c(=O)n(C)c2ncnn32)cc(OC)c1OC (configuration not stated) | -4% | -12% | 50µM* | / | -7% | 4%
CCOc1ccc(CN(CCc2ccc3c(c2)OCO3)Cc2cc(OC)cc(OC)c2)cc1 | -6% | 24% | 6% | / | 9% | ?
O=C(C[N+]1(CCO)CCOCC1)c1ccc2ccccc2c1 | / | / | 4% | / | 4% | 11%
CCc1ccc(N2CSC3=C(C#N)C(c4cccs4)CC(=O)N3C2)cc1 (configuration not stated) | ? | ? | 11µM* | -1%[11.6 µM] | 79µM* | 1%
C=CCOc1cccc(C2C(C(=O)c3ccco3)=C(O)C(=O)N2Cc2ccncc2)c1 (configuration not stated) | 4% | 3% | 9% | -2% | -5% | -4%
CC(C)OCCCn1c(=O)c2ccccc2n2c(-c3ccc(F)c(F)c3)nnc12 | 1% | -4% | -7% | / | -5% | 3%
Cc1ccc(F)cc1NC(=O)N1CCN(c2ccnc3cc(Cl)ccc23)CC1 | -24% | -23% | 30% | 0% | -8% | -13%
COc1cccc(NS(=O)(=O)c2ccc3[nH]cc(C(=O)NCCc4ccccc4)c(=O)c3c2)c1 | 7% | ? | 79µM* | / | -10% | 1%

High-throughput results: PubChem, National Center for Advancing Translational Sciences (NCATS)
